Measured values reported in ChEMBL document CHEMBL1157539, “Thousands of chemical starting points for antimalarial lead identification” (Nature, 2010).

Test system: Plasmodium falciparum
Test: GSK_TCMDC: Inhibition of Plasmodium falciparum 3D7 in whole red blood cells, using parasite LDH activity as an index of growth. Test compounds present at 2uM
Assay type: functional

With Cc1cccc2nc(-c3cccc(-c4cccc(NC(=O)C5CC(=O)Nc6ccccc65)c4)c3)[nH]c12 (stereo not given) as the compound, how does the Inhibition read?
The Inhibition was 85%.

For O=C(Nc1cccc(-c2cccc(-c3ccc(F)cc3)n2)c1)c1ccc([N+](=O)[O-])o1, which Inhibition is on record?
The Inhibition was 99%.

With COc1ccc(Nc2ncc3c(-c4ccc(NC(=O)c5cccc(C(F)(F)F)c5)cc4)c[nH]c3n2)cc1OC as the compound, how does the Inhibition read?
Its Inhibition is 89%.

Which Inhibition does the source give for COc1ccc(NC(=O)Nc2ccc(Nc3nc(C)cc(N(C)C)n3)cc2)cc1 here?
The Inhibition was 100%.

With Nc1nonc1-c1nc2c(-c3cccc(Cl)c3)nccc2n1CCCNC(=O)Cc1ccc(Cl)cc1 as the compound, how does the Inhibition read?
Its Inhibition is 94%.

For CC(C)C[C@H](NC(=O)[C@H](Cc1ccccc1)NC(=O)CCN1C(=O)COc2ccc(C(=O)O)cc21)C(=O)NC(CC1CCCCC1)C(O)CC(=O)NCCCn1ccnc1.Cl.O (stereo not given in full), which Inhibition is on record?
Its Inhibition is 99%.

With O=C(NCc1cccc(F)c1)Nc1cccc(-c2ccc(-c3nc4cc(F)ccc4[nH]3)cc2)c1 as the compound, how does the Inhibition read?
The Inhibition was 84%.

Cl.O=C(NCCCCN1CCC(O)(c2ccc(Cl)cc2)CC1)c1ccc(Br)cc1 was tested. Which Inhibition did it give?
The Inhibition was 82%.

How did the Inhibition turn out when Cc1ccc(Nc2nc3cc(Nc4ccnc(Nc5ccc(CS(C)(=O)=O)cc5)n4)ccc3o2)cc1 was run?
The Inhibition was 99%.

For COc1ccc(NC(=O)/C=C/c2ccccc2Cl)cc1OCCN1CCC(N2CCCCC2)CC1, which Inhibition is on record?
The Inhibition was 100%.

Which Inhibition does the source give for CCC(C)(C)c1ccc(Oc2ccc(NC(=O)Nc3ccc(Cl)c(Cl)c3)cc2)cc1 here?
The Inhibition was 98%.

Which Inhibition does the source give for O=C(COc1cnc2ccccc2n1)Nc1ccccc1Sc1ccc(Cl)cc1 here?
Its Inhibition is 100%.

With O=S(=O)(c1csc2ccccc12)N(CCC(O)(C(F)(F)F)C(F)(F)F)Cc1cccc(O)c1 as the compound, how does the Inhibition read?
The Inhibition was 100%.

How did the Inhibition turn out when CCOc1cc(C(=O)NC2CCN(Cc3ccccc3)C2)ccc1-c1nc2cc(Cl)ccc2[nH]1 (stereo not given) was run?
The Inhibition was 98%.

How did the Inhibition turn out when Cl.O=S(=O)(c1ccc(OCc2ccc(Cl)cc2)cc1)c1cc2c(cc1OCc1ccccc1)CCN(CC1CC1)CC2 was run?
The Inhibition was 82%.

COc1ccc(-c2ccnc(-c3cccc(-c4ccccn4)n3)c2)cc1 was tested. Which Inhibition did it give?
Its Inhibition is 97%.

With CC(CO)(CO)NCc1cc2c3ccccc3c(CNC(C)(CO)CO)cc2c2ccccc12.CS(=O)(=O)O as the compound, how does the Inhibition read?
Its Inhibition is 96%.

Cc1cc(CN2CC[C@H](NC(=O)c3ccc(Cl)c(Cl)c3)C2)ccc1OC1CCN(Cc2ccccc2)CC1.O=C(O)C(F)(F)F was tested. Which Inhibition did it give?
The Inhibition was 98%.

N#Cc1cc(C(=O)c2cc(Cl)ccc2O)cn(-c2cc(Cl)cc(Cl)c2)c1=O was tested. Which Inhibition did it give?
Its Inhibition is 93%.

How did the Inhibition turn out when CCc1cc2c3c(N)nc(N)nc3ccc2n1C(CC)CC was run?
The Inhibition was 96%.

COc1cc(NC(=O)CCCCCCCN2CCN(C)CC2)c2ncccc2c1 was tested. Which Inhibition did it give?
The Inhibition was 95%.

CCCNCc1ccc(-c2ccc(CN(CCOC)C(=O)c3ccco3)cc2)nc1.O=C(O)C(F)(F)F was tested. Which Inhibition did it give?
The Inhibition was 91%.

With COc1ccc(NC(=O)[C@H](CC(C)C)Nc2ccnc(NCCc3ccc(F)cc3)n2)cc1.O=C(O)C(F)(F)F as the compound, how does the Inhibition read?
The Inhibition was 86%.

How did the Inhibition turn out when Cc1cc(=O)c2cc(-c3ccc(OC(F)(F)F)cc3)ccc2[nH]1 was run?
Its Inhibition is 96%.

With CC(Cc1ccc(NC(=O)c2ccc(NCCc3ccccc3)cc2)cc1)NCCc1cccc(Cl)c1.Cl (stereo not given) as the compound, how does the Inhibition read?
Its Inhibition is 92%.

With COc1cc(Cc2c(C)nc3nc(N)nc(N)c3c2C)c(Br)c(OC)c1OC.Cl as the compound, how does the Inhibition read?
The Inhibition was 93%.

Which Inhibition does the source give for CC(C)N1CCN(C(=O)c2ccc(CNCCCN3CCN(c4cccc(Cl)c4Cl)CC3)o2)CC1.Cl here?
The Inhibition was 98%.

Which Inhibition does the source give for CCOc1ccc2[nH]c(C)cc(=NN=Cc3cccc(C)n3)c2c1 here?
The Inhibition was 99%.

How did the Inhibition turn out when O=C(/C=C/c1ccc(Cl)c(Cl)c1)NCCCCCN1CCCC(CNC(=O)Nc2ccc(C(F)(F)F)cc2)C1 (stereo not given) was run?
The Inhibition was 100%.

How did the Inhibition turn out when COc1ccc2c(c1)CCCC2NCCCCNC(=O)c1ccc(NC(=O)c2ccc(Cl)cc2)cc1 (stereo not given) was run?
Its Inhibition is 100%.

For CC(=O)Nc1ccc(C(=O)Nc2ccc(-c3cccc(-c4nc5ccccc5[nH]4)c3)cc2)cn1, which Inhibition is on record?
Its Inhibition is 99%.

With Cc1cc(N(CCN2CCCCC2)CCN2CCCCC2)nc(Nc2ccc(Cl)cc2)n1.Cl as the compound, how does the Inhibition read?
Its Inhibition is 100%.

Cl.N#Cc1ccc2c(c1)CCN(CCC1CCC(NC(=O)/C=C/c3cc(Br)cs3)CC1)CC2 (stereo not given) was tested. Which Inhibition did it give?
The Inhibition was 93%.

How did the Inhibition turn out when CCCCCCC(C)c1cc(O)c2c(c1)OC(C)(C)C=C2c1ccncc1 (stereo not given) was run?
Its Inhibition is 98%.

Which Inhibition does the source give for O=C(Nc1ccc2nc3n(c(=O)c2c1)CCCCC3)C(=O)N1CCN(c2ccc(F)cc2)CC1 here?
Its Inhibition is 93%.

Cc1cccc(-c2ccc(NC(=O)Nc3ccc4nccc(N5CCN(C)CC5)c4c3)cc2C)n1.Cl was tested. Which Inhibition did it give?
The Inhibition was 100%.

Which Inhibition does the source give for O=C(O)C(F)(F)F.c1cnc2ccc(NCc3ccc(-c4ccc(CNC5CCCC5)cc4)cc3)cc2c1 here?
Its Inhibition is 97%.

For Cc1cc(F)ccc1-c1nc(Nc2ccncc2)c2ccn(C)c2n1, which Inhibition is on record?
The Inhibition was 89%.

With CCn1c(-c2ccccc2)cc2nnc3ccccc3c21 as the compound, how does the Inhibition read?
The Inhibition was 92%.

For COc1ccc2nc(-c3ccccc3)cc(N/N=C/c3ccc([N+](=O)[O-])o3)c2c1, which Inhibition is on record?
Its Inhibition is 100%.

Test system: Plasmodium falciparum
Test: GSK_TCMDC: Inhibition of Plasmodium falciparum Dd2 in whole red blood cells, using parasite LDH activity as an index of growth. Test compounds present at 2uM
Assay type: functional

For Cc1cccc2nc(-c3cccc(-c4cccc(NC(=O)C5CC(=O)Nc6ccccc65)c4)c3)[nH]c12 (stereo not given), which Inhibition is on record?
Its Inhibition is 25%.

How did the Inhibition turn out when O=C(Nc1cccc(-c2cccc(-c3ccc(F)cc3)n2)c1)c1ccc([N+](=O)[O-])o1 was run?
The Inhibition was 42%.

COc1ccc(Nc2ncc3c(-c4ccc(NC(=O)c5cccc(C(F)(F)F)c5)cc4)c[nH]c3n2)cc1OC was tested. Which Inhibition did it give?
Its Inhibition is 30%.

COc1ccc(NC(=O)Nc2ccc(Nc3nc(C)cc(N(C)C)n3)cc2)cc1 was tested. Which Inhibition did it give?
The Inhibition was 99%.

For Nc1nonc1-c1nc2c(-c3cccc(Cl)c3)nccc2n1CCCNC(=O)Cc1ccc(Cl)cc1, which Inhibition is on record?
Its Inhibition is 92%.

With CC(C)C[C@H](NC(=O)[C@H](Cc1ccccc1)NC(=O)CCN1C(=O)COc2ccc(C(=O)O)cc21)C(=O)NC(CC1CCCCC1)C(O)CC(=O)NCCCn1ccnc1.Cl.O (stereo not given in full) as the compound, how does the Inhibition read?
The Inhibition was 0%.

With O=C(NCc1cccc(F)c1)Nc1cccc(-c2ccc(-c3nc4cc(F)ccc4[nH]3)cc2)c1 as the compound, how does the Inhibition read?
The Inhibition was 0%.

How did the Inhibition turn out when Cl.O=C(NCCCCN1CCC(O)(c2ccc(Cl)cc2)CC1)c1ccc(Br)cc1 was run?
Its Inhibition is 48%.

With Cc1ccc(Nc2nc3cc(Nc4ccnc(Nc5ccc(CS(C)(=O)=O)cc5)n4)ccc3o2)cc1 as the compound, how does the Inhibition read?
The Inhibition was 66%.

For COc1ccc(NC(=O)/C=C/c2ccccc2Cl)cc1OCCN1CCC(N2CCCCC2)CC1, which Inhibition is on record?
The Inhibition was 49%.

For CCC(C)(C)c1ccc(Oc2ccc(NC(=O)Nc3ccc(Cl)c(Cl)c3)cc2)cc1, which Inhibition is on record?
The Inhibition was 97%.

Which Inhibition does the source give for O=C(COc1cnc2ccccc2n1)Nc1ccccc1Sc1ccc(Cl)cc1 here?
Its Inhibition is 100%.

How did the Inhibition turn out when O=S(=O)(c1csc2ccccc12)N(CCC(O)(C(F)(F)F)C(F)(F)F)Cc1cccc(O)c1 was run?
The Inhibition was 100%.

With CCOc1cc(C(=O)NC2CCN(Cc3ccccc3)C2)ccc1-c1nc2cc(Cl)ccc2[nH]1 (stereo not given) as the compound, how does the Inhibition read?
Its Inhibition is 60%.

With Cl.O=S(=O)(c1ccc(OCc2ccc(Cl)cc2)cc1)c1cc2c(cc1OCc1ccccc1)CCN(CC1CC1)CC2 as the compound, how does the Inhibition read?
Its Inhibition is 0%.

With COc1ccc(-c2ccnc(-c3cccc(-c4ccccn4)n3)c2)cc1 as the compound, how does the Inhibition read?
The Inhibition was 84%.

With CC(CO)(CO)NCc1cc2c3ccccc3c(CNC(C)(CO)CO)cc2c2ccccc12.CS(=O)(=O)O as the compound, how does the Inhibition read?
Its Inhibition is 98%.

For Cc1cc(CN2CC[C@H](NC(=O)c3ccc(Cl)c(Cl)c3)C2)ccc1OC1CCN(Cc2ccccc2)CC1.O=C(O)C(F)(F)F, which Inhibition is on record?
The Inhibition was 29%.

Which Inhibition does the source give for N#Cc1cc(C(=O)c2cc(Cl)ccc2O)cn(-c2cc(Cl)cc(Cl)c2)c1=O here?
Its Inhibition is 32%.

CCc1cc2c3c(N)nc(N)nc3ccc2n1C(CC)CC was tested. Which Inhibition did it give?
Its Inhibition is 12%.

Which Inhibition does the source give for COc1cc(NC(=O)CCCCCCCN2CCN(C)CC2)c2ncccc2c1 here?
The Inhibition was 83%.

How did the Inhibition turn out when CCCNCc1ccc(-c2ccc(CN(CCOC)C(=O)c3ccco3)cc2)nc1.O=C(O)C(F)(F)F was run?
The Inhibition was 21%.

COc1ccc(NC(=O)[C@H](CC(C)C)Nc2ccnc(NCCc3ccc(F)cc3)n2)cc1.O=C(O)C(F)(F)F was tested. Which Inhibition did it give?
The Inhibition was 22%.

Cc1cc(=O)c2cc(-c3ccc(OC(F)(F)F)cc3)ccc2[nH]1 was tested. Which Inhibition did it give?
The Inhibition was 95%.

For CC(Cc1ccc(NC(=O)c2ccc(NCCc3ccccc3)cc2)cc1)NCCc1cccc(Cl)c1.Cl (stereo not given), which Inhibition is on record?
The Inhibition was 1%.

How did the Inhibition turn out when COc1cc(Cc2c(C)nc3nc(N)nc(N)c3c2C)c(Br)c(OC)c1OC.Cl was run?
The Inhibition was 0%.

For CC(C)N1CCN(C(=O)c2ccc(CNCCCN3CCN(c4cccc(Cl)c4Cl)CC3)o2)CC1.Cl, which Inhibition is on record?
Its Inhibition is 36%.

Which Inhibition does the source give for CCOc1ccc2[nH]c(C)cc(=NN=Cc3cccc(C)n3)c2c1 here?
Its Inhibition is 73%.

For O=C(/C=C/c1ccc(Cl)c(Cl)c1)NCCCCCN1CCCC(CNC(=O)Nc2ccc(C(F)(F)F)cc2)C1 (stereo not given), which Inhibition is on record?
The Inhibition was 7%.

COc1ccc2c(c1)CCCC2NCCCCNC(=O)c1ccc(NC(=O)c2ccc(Cl)cc2)cc1 (stereo not given) was tested. Which Inhibition did it give?
The Inhibition was 49%.

How did the Inhibition turn out when CC(=O)Nc1ccc(C(=O)Nc2ccc(-c3cccc(-c4nc5ccccc5[nH]4)c3)cc2)cn1 was run?
Its Inhibition is 84%.

How did the Inhibition turn out when Cc1cc(N(CCN2CCCCC2)CCN2CCCCC2)nc(Nc2ccc(Cl)cc2)n1.Cl was run?
The Inhibition was 79%.

For Cl.N#Cc1ccc2c(c1)CCN(CCC1CCC(NC(=O)/C=C/c3cc(Br)cs3)CC1)CC2 (stereo not given), which Inhibition is on record?
The Inhibition was 1%.

CCCCCCC(C)c1cc(O)c2c(c1)OC(C)(C)C=C2c1ccncc1 (stereo not given) was tested. Which Inhibition did it give?
Its Inhibition is 29%.

For O=C(Nc1ccc2nc3n(c(=O)c2c1)CCCCC3)C(=O)N1CCN(c2ccc(F)cc2)CC1, which Inhibition is on record?
The Inhibition was 86%.

Which Inhibition does the source give for Cc1cccc(-c2ccc(NC(=O)Nc3ccc4nccc(N5CCN(C)CC5)c4c3)cc2C)n1.Cl here?
The Inhibition was 95%.

O=C(O)C(F)(F)F.c1cnc2ccc(NCc3ccc(-c4ccc(CNC5CCCC5)cc4)cc3)cc2c1 was tested. Which Inhibition did it give?
The Inhibition was 21%.

Cc1cc(F)ccc1-c1nc(Nc2ccncc2)c2ccn(C)c2n1 was tested. Which Inhibition did it give?
The Inhibition was 8%.

With CCn1c(-c2ccccc2)cc2nnc3ccccc3c21 as the compound, how does the Inhibition read?
The Inhibition was 87%.

With COc1ccc2nc(-c3ccccc3)cc(N/N=C/c3ccc([N+](=O)[O-])o3)c2c1 as the compound, how does the Inhibition read?
The Inhibition was 99%.
